Screening results deposited in PubChem by National Center for Advancing Translational Sciences (NCATS).
IL1B secr inh: blocks inflammasome-driven IL-1 beta release; THP-1 LPS/ATP IL-1B secretion, AlphaLISA, 16 h; hits give low values; activity change, % at 57.5 µM; 360,000 tested, 4.7% active; in the data active = activity change below about -50%; inconclusive = mostly about -30% to -49%
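THP-1 cells pretreated 1 hr with compounds (up to 57.5 uM final), then stimulated with LPS (250 ng/mL final) plus ATP (1.25 mM final); secreted IL-1B measured by AlphaLISA after 16 hr, decreased signal indicating inhibition.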
LDHA inh: inhibitors of human lactate dehydrogenase A. activity change, % (values are at about 110 or 230 µM). P00338. AID 1347041. purified LDHA, NADH/diaphorase-resazurin fluorescence; hits give low values. 480,000 tested, 0.15% active; in the data active = activity change below about -30%; inconclusive = mostly about -25% to -30%;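 note: plate controls were DMSO wells for no effect and wells without enzyme for full effect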
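Human LDH5 at 2 nM final in Tris HCl pH 7.4 with 0.06 mM NADH and 0.2 mM pyruvate, reacted 5 minutes at room temperature. Remaining NADH coupled via diaphorase/resazurin; resorufin fluorescence read at 0 and 20 minutes, normalized to enzyme-free and DMSO wells.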
RORg inh: inhibitors of mouse ROR gamma transcriptional activity. Drosophila S2 Gal4-RORgamma UAS-luciferase reporter, 20 h. Potency, µM (highest dose often 53.6 µM), for inactives: at the highest dose activity change, negative = inhibition, hits mostly inhibitors. 310,000 tested, 5.4% active. P51450; note: potency is the fitted concentration of half-maximal effect; nearly all actives have a fitted effect of over 60% in size
Target sequence (P51450 whole entry, looked up, the tested form may be a part): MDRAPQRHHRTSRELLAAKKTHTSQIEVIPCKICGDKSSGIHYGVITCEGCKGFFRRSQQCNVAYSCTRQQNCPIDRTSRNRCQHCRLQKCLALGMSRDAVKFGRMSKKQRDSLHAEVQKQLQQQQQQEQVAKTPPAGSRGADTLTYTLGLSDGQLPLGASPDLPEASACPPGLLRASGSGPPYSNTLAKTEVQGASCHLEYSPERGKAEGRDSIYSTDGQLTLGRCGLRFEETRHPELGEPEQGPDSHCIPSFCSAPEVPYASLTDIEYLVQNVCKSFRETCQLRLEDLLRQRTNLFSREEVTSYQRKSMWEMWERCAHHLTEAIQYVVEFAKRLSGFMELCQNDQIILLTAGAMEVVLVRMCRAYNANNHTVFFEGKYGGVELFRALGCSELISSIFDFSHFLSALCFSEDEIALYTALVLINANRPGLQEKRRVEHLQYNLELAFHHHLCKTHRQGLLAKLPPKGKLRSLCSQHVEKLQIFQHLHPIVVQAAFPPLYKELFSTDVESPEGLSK
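Stable Schneider cell line, Gal4 DNA-binding domain fused to ROR gamma, UAS-luciferase. Cmpd 1 hr RT → CuSO4 700 uM final → 20 hr RT → luciferase reagent 10 min → luminescence.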
VP16 counter: inhibits Gal4-VP16 luciferase reporter, ROR gamma counter-screen. 310,000 tested, 3.5% active. Potency, µM (top dose mostly 53.6 µM), without a hit: at the highest dose activity, negative = inhibition, hits mostly inhibitors. Drosophila S2 Gal4-VP16 UAS-luciferase, luminescence, 20 h. AID 2546;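 note: Gal4-VP16 expression switched on by copper sulfate through the metallothionein promoter; potency is the fitted concentration of half-maximal effect; nearly all actives have a fitted effect of over 50% in size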
TDP1 cell CPT: DT40-hTDP1 cell growth loss with CPT; chicken DT40 Tdp1-/-;hTDP1 cells + 20 nM CPT, ATP luminescence, 48 h; Potency, µM (titrated, usually from 46.2 µM), for inactives: top-dose activity change, negative = growth inhibition, usual class: inhibitors; 420,000 tested, 12% active; note: potency is the fitted concentration of half-maximal effect; nearly all actives have a fitted effect of over 55% in size
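Cell growth measured by CellTiter-Glo luminescence after a minimum 48 h, 37 C compound exposure with 20 nM CPT in Tdp1-knockout DT40 cells stably expressing hTDP1, seeded 400/well; qHTS titration format.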
TDP1 cell noCPT: qHTS for Inhibitors of human tyrosyl-DNA phosphodiesterase 1 (TDP1): qHTS in cells in absence of CPT | 420,000 tested, 15% active | Potency, µM (top dose mostly 46.2 µM), inactives show at the top dose activity change, negative = growth inhibition, most hits filed as inhibitors | DT40 Tdp1-/- hTDP1 cells, no CPT, ATP luminescence, 48 h; note: potency is the fitted concentration of half-maximal effect; nearly all actives have a fitted effect of over 55% in size
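Compound effects on proliferation are scored in DT40 Tdp1-/-;hTDP1 cells in the absence of CPT. ATP levels (CellTiter-Glo luminescence) are recorded after a ≥48 hr, 37 °C incubation.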
Numbers without * were called inactive; ? = inconclusive; · = no result shown; ! = a repeat was not active; [ ] = remark or other dose. The list is not random: actives were taken first. Their share in the collection is about 18%. Unless noted, calls come from the whole dose curve; as a rule, active = well fitted curve in the direction sought with a large enough effect; inconclusive = small, poorly fitted or top-dose-only effect, or another doubt; inactive = no such curve, though single readings can be large; an effect the other way counts as inactive or inconclusive. Unless noted, % is set by controls: 0 for no effect and ±100 for the full control effect.

SMILES	IL1B secr inh	LDHA inh	RORg inh	VP16 counter	TDP1 cell CPT	TDP1 cell noCPT
CC(=NO)C1CCC2C3CCC4=CC(=NO)CCC4(C)C3C(=O)CC12C (stereo not drawn)	44	-2	·	·	13µM*	16µM*
Cc1nc([N+](=O)[O-])c(Br)n1CC(=O)c1ccc2ccccc2c1	-120*	1	14µM*	?	21µM*	21µM*
COc1cnc(N(C)C)nc1Sc1ccc(Cl)cc1	21	-2	25%	-9%	-30%	-11%
C/C(CCc1ccccc1)=N\NC(=S)NCCc1ccccc1	12	-2	5µM*	6.3µM*	?	13µM*
COc1cc(/C=C/c2nc(-c3ccccc3O)n[nH]2)cc(OC)c1OC	-121*	4	?	?	21µM*	15µM*
Cc1ccc(CNc2nc3ccccc3nc2NS(=O)(=O)c2ccc(C)cc2)cc1	·	-2	·	·	·	·
COc1cccc(OC)c1C(=O)Nc1ccc2oc(-c3ccncc3)nc2c1	·	2	·	·	·	·
CC(C)CC1C(=O)N(Cc2cn(CCC3OCCO3)nn2)CCS(=O)(=O)N1Cc1ccc(-c2ccccc2)cc1 (stereo not drawn)	-9	2	·	·	18µM*	21µM*
CC(C)NCC(O)COc1cccc2ccccc12 (stereo not drawn)	8	-4	-3%	4%	16µM*!	16µM*!
COc1ccc2[nH]c(=O)c(CN(C(=O)c3cccnc3)C3CCCCC3)cc2c1	·	9	·	·	·	·
CN(C)CCN=Cc1c(O)n(Cc2ccccc2)c(=O)c2ccccc12	-15	-4	13µM*	?	4%	-27%
Cc1[nH]n(-c2ccccc2)c(=O)c1N=Nc1nccs1	53	3	5.6µM*	5.6µM*	18µM*	23µM*
CC1(C)CC(/C=C/c2ccccc2)=Nc2ccccc2N1	-62*	0	-37%	-15%	18µM*	21µM*
CCn1c(SCC(=O)N(C)Cc2ccc(-c3ccc(Br)cc3)o2)nnc1C1CC1	·	2	·	·	·	·
O=C(Nc1ccc(N2CCN(C(=O)c3cccs3)CC2)c(Cl)c1)c1ccco1	?	1	?	-2%	?	15µM*
CCCC(=O)NCCCc1nc2ccccc2n1C(C)C	17	-5	17%	-11%	?	15µM*
CCOc1ccc(NC(=O)Cn2cc(C(C)=O)c3ccccc32)cc1	41	-9	19%	0%	?	?
COc1ccc(N2CCN(c3ncccc3C#N)CC2)cc1	-5	0	20%	-8%	1%	-23%
N#Cc1ccc(CN2CCCC3(CCNCC3)C2)cc1	·	·	-8%	12%	?	?
Cc1cc2c(cc1C)-n1nnnc1C(N1CCN(CC(=O)N3CCCC3)CC1)C(=O)N2 (stereo not drawn)	0	-3	·	·	-21%	-17%
CCCc1nc2c(C)cc(Br)cn2c1Cc1ccccc1C(F)(F)F	39	3	·	·	23µM*	23µM*
CNC(=S)NNC(=O)CNc1ccc(C)c(Cl)c1	8	-2	5.6µM*	13µM*	-2%	-4%
c1ccc(-c2noc(-c3ccc4c(c3)OCO4)n2)nc1	6	2	3.2µM*	3.2µM*	5.2µM*	5.2µM*
CCOc1cc(/C=C/C(=O)NCCc2ccc(S(N)(=O)=O)cc2)ccc1OCC(C)C	-9	1	6%	21%	13µM*	8.2µM*
COc1ccc(-c2nc(CSCC(=O)NCCc3ccc(C)cc3)c(C)o2)cc1OC	·	-1	·	·	16µM*	18µM*
SMILES	IL1B secr inh	LDHA inh	RORg inh	VP16 counter	TDP1 cell CPT	TDP1 cell noCPT
CCOC(CNC(=O)CS(=O)Cc1nc(-c2cccc(OC)c2)oc1C)OCC (stereo not drawn)	·	3	·	·	·	·
COC(=O)/C(C#N)=C/c1ccc(OC)c(COc2cccc(C(F)(F)F)c2)c1	·	-2	·	·	·	·
Cc1ccc(-c2nc(Cn3nnc(-c4cccc(F)c4)n3)cs2)cc1	·	-8	·	·	·	·
CC(C)[C@H]1c2ccc(F)cc2CC[C@@]1(CCN(C)CCCc1nc2ccccc2[nH]1)OC(=O)C1CC1	·	3	?	?	5µM*	4.5µM*
CCc1cc[n+](/C(C(=S)Nc2cccc(C)c2)=C(/[O-])c2ccc(C)c([N+](=O)[O-])c2)cc1	-26	3	-41%	0%	16µM*	12µM*
CC(C)(C)N1C(=O)c2ccc(C(=O)O)cc2C1=O	27	-2	-1%	-2%	-2%	-4%
Cc1ccc2c(c1)c1c3n2CCN(C(=O)CN2CCN(C)CC2)C3CCC1 (stereo not drawn)	-22	9	-2%	-6%	?	16µM*
C=Cc1ccc(Cn2c(C(=O)O)c(CNCc3ccccc3)c3ccc(C)cc32)cc1	·	1	·	·	7.3µM*	4.6µM*
O=C(COc1ncnc2sc3c(c12)CCCC3)N1CCc2ccccc2C1	·	7	·	·	·	·
Cc1ccccc1C(C)NC(=O)c1nn(C)c(=O)c2ccccc12 (stereo not drawn)	·	7	·	·	·	·
COc1ccc(OCc2nc(C#N)c(N3CCN(C)CC3)o2)cc1	·	-5	·	·	·	·
O=S(=O)(NC(c1ccccc1)c1ccccc1)c1cccs1	·	3	·	·	·	·
CCCc1ccc(NC(=O)c2nccnc2N)cc1	·	5	·	·	·	·
CCc1cccc(NC(=S)Nc2cccc3ccccc23)c1	23	5	4µM*	7.9µM*	-24%	-18%
CC1=NOC(=O)/C1=C/c1ccc2c(c1)OCO2	-13	-2	1%	-12%	9.2µM*	?
O=C(NCc1ccc(F)cc1)c1ccc[n+]([O-])c1	·	7	·	·	·	·
CCOc1ccc(-c2nc(Cn3nnc(C(=O)Nc4cccc(Cl)c4)c3N)c(C)o2)cc1OC	·	6	·	·	·	·
COCCNC(=O)c1c[nH]c2ccc(S(=O)(=O)N3CCc4ccccc43)cc2c1=O	?	-2	?	-28%	15µM*	6.5µM*
c1ccc(Cc2c(C3CCCCC3)nc3c4ccccc4ccn23)cc1	26	-2	·	·	?	12µM*
CN(C)C(=O)c1ccc(NC(=O)c2cc(Br)c(Br)s2)cc1	·	0	·	·	·	·
